Experimental findings from ChEMBL document CHEMBL4513216, “Probing the Open Global Health Chemical Diversity Library for Multistage-Active Starting Points for Next-Generation Antimalarials” (ACS Infect Dis, 2020) are described below.

About 8,600 (12%) of roughly 69,000 compounds showed an effect of 50% or more. The list comes from a sample in which strong results are over-represented; it also holds similar structures and randomly drawn compounds.

The test relates to Plasmodium berghei. Briefly: Screen against P. berghei liver stage (PbLuc), transformed with Luciferase, at 10uM. The note with it: tested at 10 uM. The format is functional, HepG2.
Regarding `O=C(c1cn(-c2ccccc2)nn1)N1CCCC(n2cccn2)C1` (centres undefined), the INHIBITION is -67.3%.
As to `O=C(C1CC(=O)N(c2n[nH]c3cc(Br)ccc23)C1)N1CCCC1` (centres undefined), the INHIBITION was -19.4%.
For `CO[C@@H]1CCN(S(=O)(=O)c2cn(C)cn2)[C@H]1Cc1cnn(C)c1` the value was 49.1%.
Turning to `Cc1nc(CN2CC[C@H](OCC3CC3)[C@@H]2Cc2cccnc2)cs1`, the INHIBITION was -3.33%.
For `CCOCC(=O)N1Cc2nccn2CC(CN(C)C)C1` (centres undefined) the value was -7.7%; for `CCCc1n[nH]c(C2CN(CCNS(C)(=O)=O)CCO2)n1` (centres undefined), -69%.
Under `O=C(c1cscn1)N1C[C@H](OCc2cccnc2)[C@H]2COC[C@H]21` stands 3.58%; under `O=C(NCC(F)F)c1ccc(S(=O)(=O)NCCc2c[nH]cn2)cc1`, 10.4%; under `O=C(c1cnc(-c2ncccn2)s1)N1CCCC(n2cccn2)C1` (centres undefined), 21%.
As for `O=C(NCCNc1ncccn1)C1CC(=O)N(Cc2ccccn2)C1` (centres undefined), the INHIBITION was determined as 50.5%.
With `Cc1ccc(CN(C)C(=O)Cn2nc(-c3ccc(F)cc3)oc2=O)cc1`, the INHIBITION was found to be 30.8%.
Under `CC[C@H](C)[C@H](NC(=O)c1cccc(-n2cnnn2)c1)C(=O)OC` stands 30.5%.
Under `Cc1cc(=O)n2nc(Oc3cccc(C(N)=O)c3)sc2n1` stands 3.84%; under `O=C1CCC2(CCOC2)CN1Cc1nncn1CCc1ccccc1` (centres undefined), 10.1%.
For `CC(=O)N1CCCN(C(=O)NC(C)Cn2cccn2)CC1` (centres undefined) the value was 21.6%.
In the case of `CCn1cc(CNCC(c2ccc(C)s2)N2CCOCC2)cn1` (centres undefined), the INHIBITION turned out to be 14.9%.
Under `COCCN1CCN(CCS(C)(=O)=O)CC1C` (centres undefined) stands -73.1%; under `O=C(Nc1ccnc2ccnn12)c1ccc(N2CCC(O)CC2)cc1`, 38.1%.
`Fc1ccc([C@@H]2COC[C@H]2NCc2cccc(F)c2)cc1`: the INHIBITION was found to be 20.2%.
Turning to `COc1ccc(C(=O)C2CCCN(Cc3cccc(F)c3)C2)c(OC)c1` (centres undefined), the INHIBITION is 76.9%.
Under `CCN(CC)CCCNC(=O)Nc1c(C)cccc1C(C)C` stands 7.3%; under `CCOCCNC(=O)Nc1cccc(-c2nccn2C)c1`, -21.8%; under `COCC(=O)N1CCc2nc(C(=O)Nc3cccnc3)sc2CC1`, -52.3%.
For `CN(C)C(=O)COCC1CN(C2CCC2)Cc2ncn(C)c21` (centres undefined) the value was -19.1%; for `CN(C)CC1(O)CCCN(C(=O)Cc2ccc(Cl)c(Cl)c2)C1` (centres undefined), 52.2%; for `COCCn1cc(C(=O)Nc2nc3c(s2)CCC3)c2ccccc21`, 45.5%.
Regarding `CN(C)[C@@H]1CCN(C(=O)c2cccc(C#N)c2)[C@H]1Cc1cnn(C)c1`, the INHIBITION is recorded as 27.6%.
For `CCc1ccc(CN2CC[C@@H]3CN(S(C)(=O)=O)CCO[C@@H]3C2)o1` the value was 42.6%; for `Cc1ccoc1C(=O)N1CCc2ccc(=O)n(CCN(C)C)c2CC1`, -16.2%; for `COC(=O)CC(c1cccs1)c1oc(C)cc(=O)c1O` (centres undefined), 27.5%.
For `CC(C)n1cnnc1C1CCCN(S(=O)(=O)CCCF)C1` (centres undefined) the value was 39.7%; for `Cc1ccc(C(=O)N2CC[C@@]3(O)CCN(C(=O)N(C)C)C[C@H]3C2)cc1Cl`, 62.8%.
Consider `CCOC(=O)[C@]12CCCN(Cc3nccs3)C[C@H]1CN(S(C)(=O)=O)C2`, for which the INHIBITION is given as 5.96%.
For the molecule `O=C(c1cnc2ccc(F)cc2c1NCc1ccco1)N1CCCCC1`, the INHIBITION is -6.73%.
For `CSCc1cccc(S(=O)(=O)N2CCCCC2)c1` the value was 37.5%; for `O=C(Nc1cnn(Cc2ccc(Cl)cc2)c1)N1CCCC1CO` (centres undefined), -31.1%; for `COC(=O)c1ccc(CNCc2ccn(C)n2)cc1`, 56%.
Regarding `CC(C)(C)c1nc(CC(=O)NCCC(=O)Nc2ccncc2)cs1`, the INHIBITION amounted to 45.4%.
Under `CC[S+](CC)[c-]1c(=O)[nH]c(=O)n(CCc2ccc(F)cc2)c1=O` stands -17.6%.
Under `CCc1ncc(CNC2CC(=O)N(CCc3cccc(Cl)c3)C2)cn1` (centres undefined) stands -11.5%.
Under `CN(C)C1CCN(Cc2cnc(S(C)(=O)=O)n2CC2CCCCC2)C1` (centres undefined) stands 81.6%; under `Cc1ccc2c(c1)CCC2NC(=O)N1CCC(C(N)=O)CC1` (centres undefined), 10.1%; under `CCOc1ccc(Br)cc1C1CCCN1` (centres undefined), 16.8%.
On to `CCc1nnc2n1CCN(C(C(N)=O)c1ccc(F)cc1)C2` (centres undefined), for which the INHIBITION stood at 1.45%.
Under `COc1ccc(C(=O)C2CCCN(Cc3ccncc3)C2)cc1OC` (centres undefined) stands 63%.
For `N#Cc1c(N2CCOCC2)nsc1-c1cccnc1` the value was -31.3%; for `Cn1cc(CN2C[C@@H]3CCCO[C@@H]3[C@H](N3CCCC3=O)C2)cn1`, -3.51%.
Consider `O=C([C@H]1CC[C@@H]2[C@@H](CCN2c2ncccn2)O1)N1CCCCO1`, for which the INHIBITION worked out at -13.2%.
With `Cc1nc(C2CCCN2CC(=O)N2CCc3ccccc32)no1` (centres undefined), the INHIBITION was 46.2%.
`COCCN1CCN(CCCS(C)(=O)=O)CC1C` (centres undefined): the INHIBITION came out at 25.7%.
For `CC(C)CN1C(=O)CO[C@@H]2CN(C(=O)[C@H]3CCCO3)C[C@H]21` the value was 36.4%; for `CCOC(=O)[C@]12CCCN(Cc3nccs3)C[C@H]1CN(C(C)C)C2`, 76.4%.
`COc1ccc(C(=O)C2CCCN(CCc3ccccc3)C2)c(OC)c1` (centres undefined): the INHIBITION was 71.3%.
Under `O=C(NC1CCN(CC2CC2)C1)c1ccc(N2CCC(O)CC2)cc1` (centres undefined) stands 77.7%; under `CN1C(=O)CCCC12CCCN(C(=O)c1cc(F)cc(F)c1)C2` (centres undefined), 33.4%; under `NC(CC1CCCCC1)c1ccccc1` (centres undefined), 5.15%.
Under `CN1CCc2c(C#N)c(NCCN3CCOCC3)n3cnnc3c2C1` stands 35%; under `CCCNC(=O)CN1CCCC1c1nc(Cc2ccc(F)cc2)no1` (centres undefined), 47.4%.
Turning to `COc1ccccc1Oc1ncccc1CNC(=O)C1COC(=O)N1` (centres undefined), the INHIBITION is reported as 41.3%.
On to `Cc1nn(C)cc1-c1ccnc(N(C)Cc2ccc(F)cc2)n1`, for which the INHIBITION came to 30.1%.
Under `CCc1nnc(SCC(=O)N2C[C@H]3CC[C@@H](C2)N(CC=C(C)C)C3)[nH]1` stands 26.7%; under `Cn1ccc2c(C(=O)NC3CN4CCC3CC4)cccc21` (centres undefined), 32.2%.
For `CN1CCc2onc(CNc3ncccn3)c2C1` the value was 19.5%; for `Fc1cc(CN2CCCC2Cn2cncn2)c2ncccc2c1` (centres undefined), 11.8%.
For `CN1CCc2c(C#N)c(NCc3ccccc3)n3cnnc3c2C1` the value was 24.2%; for `Cc1cc(F)ccc1-c1ccccc1CC1CNCCNC1=O` (centres undefined), 71.2%; for `CN(C)C(CNC(=O)OCC(F)(F)F)c1ccsc1` (centres undefined), 44.3%.
Turning to `CC(O)c1cccc(N2CCC3(CCC(=O)N(C4CCCC4)C3)CC2)n1` (centres undefined), the INHIBITION is listed as -9.31%.
Under `O=C1COC2(CCN(C(=O)c3ccoc3)CC2)CN1Cc1ccccn1` stands -33.9%; under `CNc1nc(C(=O)N2CCN(c3ccc(Cl)c(Cl)c3)CC2)cs1`, 86.6%.
For `CC(C)N1CCC(c2cnc(-c3cn[nH]c3)cn2)CC1` the value was 20.5535%; for `NC(CC1CCCC1)c1ccc(Oc2ccccc2)cc1` (centres undefined), 80.1%.
Regarding `CCCS(=O)(=O)N1CCN(c2ccc3nnc(CC)n3n2)CC1`, the INHIBITION is reported as -37.2%.
Under `CC(C)(C)OCCN1CCCC1c1nc(Cc2ccc(F)cc2)no1` (centres undefined) stands 10.6%.
For `O=C(NCCNc1ncccn1)C1CC(=O)N(Cc2ccco2)C1` (centres undefined) the value was 2.3%; for `Cc1ccc(C)c(-c2csc(N)c2C#N)c1`, 64.7%.
For `O=C(NCC1CC1)[C@@H]1CCO[C@@H]2CCN(Cc3ccc(F)cc3)C[C@H]21` the value was -10.3%; for `CC(=O)N1CCN(C(=O)c2cc(-n3cnnn3)ccc2Cl)CC1`, 6.32%; for `Cn1cc(CN2CCC(F)(F)C3(CCN(c4ncccn4)C3)C2)cn1` (centres undefined), 9.51%.
For `O=C(O)c1cc(S(=O)(=O)Nc2ccc(F)cc2Cl)cc2c1OCCO2`, the INHIBITION worked out at 23.5%.
Under `O=C(O)c1cnc(N2CCC(O)CC2)nc1COc1cccc(F)c1` stands 6.67%; under `NC(=O)CN1CCCC(C(=O)N2CCC(O)(Cc3ccccc3)CC2)C1` (centres undefined), 8.07%; under `CCCn1cc(CNCC(c2ccc(C)s2)N2CCOCC2)cn1` (centres undefined), 63.7%.
For `COc1cc(NCc2ccncc2)c(-c2nn[nH]n2)cc1OC` the value was -34.6%.
Under `CCN(C)S(=O)(=O)N1CCCC(c2nc(-c3ccccc3)c[nH]2)C1` (centres undefined) stands 89.1%; under `CC(NCCN1CCN(C(=O)C2CCCC2)CC1)c1cnn(C)c1` (centres undefined), 17.1%; under `Cn1ccnc1CN1CCN(CCOc2ccccc2C#N)CC1`, 44.8%.
As to `CC(C)=CCN1CCc2onc(-c3ccc(F)c(F)c3)c2C1`, the INHIBITION is 5.78%.
For `COc1ncccc1CNC(=O)N1CCCC1c1ccsc1` (centres undefined) the value was -24.2%.
Under `Cc1cc(C)n(Cc2cccc(C(=O)N3CCOCC3(C)C)c2)n1` stands -4.23%; under `Cc1noc(OCc2ccc(C#N)cc2)n1`, 64.5%.
For `COCCN(C)C(C(=O)O)c1ccc(F)c(C)c1` (centres undefined) the value was 14%; for `NC(=O)CN1CCCC(C(=O)N2CCC(Oc3ncccn3)CC2)C1` (centres undefined), 27.6%.
For the molecule `CC(C)c1cccc(N2CCCC3(CCC(=O)N(C4CC4)C3)C2)n1` (centres undefined), the INHIBITION was determined as 50.5%.
Under `O=C(C1CC=CC1)N1CCC2(CCN(Cc3ccccn3)C2=O)C1` (centres undefined) stands 17.5%; under `COCCC1(C(=O)O)CCCN(CCc2ccccc2)C1` (centres undefined), 31.6%.
Under `CCO[C@H]1CC[C@H]2[C@H]1OCCN2CCOCc1ccccc1` stands 4.98%; under `C=C(C)CN1CCC(NC(=O)Nc2ccc(F)c(C(=O)NC)c2)CC1`, 52.6%; under `CC(C)(C)c1cccc(OCC(=O)NS(=O)(=O)c2cccnc2)c1`, 0.1%.
Under `Cc1cc(NCCNS(=O)(=O)c2cccc(Cl)c2)nc(C)n1` stands 24.7%; under `CCn1cc(C(=O)NC2CCN(S(C)(=O)=O)CC2)c2ccccc21`, 2.37%; under `COCC1CN(c2ccc(C#N)c(Cl)c2)CCO1` (centres undefined), 96.1%.
With `COCCn1ccc2c(C(=O)Nc3nc4c(s3)CCC4)cccc21`, the INHIBITION amounted to 79.2%.
Under `Cc1nccc(C2CCCCN2Cc2ccccc2)n1` (centres undefined) stands 20.8%; under `CCCN(CCO)C(=O)c1cc(COc2ccc3c(c2)CCCC3)on1`, 33%; under `COc1ccc(Cl)cc1-n1c(COC(C)C)n[nH]c1=O`, 26.4%.
Under `COCCn1cncc1CN1CCC(C(C)=O)(c2ccccc2)CC1` stands 50.7%.
Under `CC(NC(=O)NCc1ccoc1)c1ccc2c(c1)CC(=O)N2` (centres undefined) stands -55.4%; under `O=C(C1CC1)N(CCc1ccccc1)C1CCOC1` (centres undefined), -28.6%.
